In all, about 5,500 compounds went through this assay and about 2,000 (36%) were called active. About 18% were inconclusive and are not listed. No stated cut-off is given here; in the data, active means normalized growth mostly below about 0.91 (no sharp cut-off); inconclusive means no clear call, values can overlap the other calls; inactive means mostly above about 0.92. The list shows a part of the results.
Assay: chemical genetic growth profiling, strain panel (AID 1159580);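 further: tested at 20 µM; growth read once vehicle control cultures reached saturation at 30 °C; 1 = growth at the plate median or of vehicle wells; lower values mean less growth of the strain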
Conditions: growth OD

Measured: normalized growth

COc1ccc2c(c1)CCC1C2CC[C@@]2(C)C1CC[C@@H]2O (some centres not stated)
active: S. cerevisiae deletion strains, locus YJR075W, strain HOC1, active compounds read low 0.705 | S. cerevisiae deletion strains, locus YKL009W, strain mrt4, active compounds read low 0.685 | S. cerevisiae deletion strains, locus YKL085W, strain MDH1 (second series), active compounds read low 0.853 | S. cerevisiae deletion strains, locus YKL085W, strain MDH1, active compounds read low 0.853 | S. cerevisiae deletion strains, locus YKL160W, strain elf1, active compounds read low 0.829 | S. cerevisiae deletion strains, locus YKL190W, strain CNB1, active compounds read low 0.843 | S. cerevisiae deletion strains, locus YKR001C, strain vps1, active compounds read low 0.359 | S. cerevisiae deletion strains, locus YLL001W, strain dnm1, active compounds read low 0.838 | S. cerevisiae deletion strains, locus YLL026W, active compounds read low 0.902 | S. cerevisiae deletion strains, locus YLR027C, strain aat2, active compounds read low 0.816 | S. cerevisiae deletion strains, locus YLR039C, strain RIC1, active compounds read low 0.351 | S. cerevisiae deletion strains, locus YLR058C, strain SHM2, active compounds read low 0.879 | S. cerevisiae deletion strains, locus YLR113W, strain HOG1, active compounds read low 0.816 | S. cerevisiae deletion strains, locus YLR221C, strain rsa3, active compounds read low 0.808 | S. cerevisiae deletion strains, locus YLR258W, strain gsy2, active compounds read low 0.892 | S. cerevisiae deletion strains, locus YLR262C, strain YPT6 (second series), active compounds read low 0.505 | S. cerevisiae deletion strains, locus YLR262C, strain YPT6, active compounds read low 0.293 | S. cerevisiae deletion strains, locus YLR268W, strain sec22, active compounds read low 0.818 | S. cerevisiae deletion strains, locus YLR320W, strain mms22, active compounds read low 0.722 | S. cerevisiae deletion strains, locus YLR330W, strain CHS5, active compounds read low 0.748 | S. cerevisiae deletion strains, locus YLR342W, strain FKS1 (second series), active compounds read low 0.398 | S. cerevisiae deletion strains, locus YLR342W, strain FKS1, active compounds read low 0.781 | S. cerevisiae deletion strains, locus YLR357W, strain rsc2, active compounds read low 0.852 | S. cerevisiae deletion strains, locus YLR418C, strain cdc73, active compounds read low 0.381 | S. cerevisiae deletion strains, locus YML032C, strain rad52, active compounds read low 0.696 | S. cerevisiae deletion strains, locus YML120C, strain ndi1, active compounds read low 0.896 | S. cerevisiae deletion strains, locus YMR058W, strain fet3, active compounds read low 0.872 | S. cerevisiae deletion strains, locus YMR078C, strain ctf18, active compounds read low 0.867 | S. cerevisiae deletion strains, locus YMR205C, strain PFK2, active compounds read low 0.697 | S. cerevisiae deletion strains, locus YMR223W, strain ubp8, active compounds read low 0.728 | S. cerevisiae deletion strains, locus YMR263W, strain SAP30, active compounds read low 0.785 | S. cerevisiae deletion strains, locus YMR307W, strain GAS1, active compounds read low 0.237 | S. cerevisiae deletion strains, locus YNL067W, strain RPL9B, active compounds read low 0.791 | S. cerevisiae deletion strains, locus YNL071W, strain lat1, active compounds read low 0.468 | S. cerevisiae deletion strains, locus YNL128W, strain TEP1, active compounds read low 0.78 | S. cerevisiae deletion strains, locus YNL153C, strain GIM3, active compounds read low 0.838 | S. cerevisiae deletion strains, locus YNL233W, strain BNI4, active compounds read low 0.584 | S. cerevisiae deletion strains, locus YNL250W, strain rad50, active compounds read low 0.85 | S. cerevisiae deletion strains, locus YNL271C, strain bni1, active compounds read low 0.8 | S. cerevisiae deletion strains, locus YNL298W, strain CLA4, active compounds read low 0.548 | S. cerevisiae deletion strains, locus YNL307C, strain MCK1, active compounds read low 0.266 | S. cerevisiae deletion strains, locus YNL322C, strain KRE1, active compounds read low 0.87 | S. cerevisiae deletion strains, locus YNR052C, strain pop2, active compounds read low 0.738 | S. cerevisiae deletion strains, locus YOL006C, strain TOP1, active compounds read low 0.477 | S. cerevisiae deletion strains, locus YOL147C, strain pex11, active compounds read low 0.695 | S. cerevisiae deletion strains, locus YOR070C, strain gyp1, active compounds read low 0.873 | S. cerevisiae deletion strains, locus YOR083W, strain WHI5, active compounds read low 0.825 | S. cerevisiae deletion strains, locus YOR106W, strain vam3, active compounds read low 0.738 | S. cerevisiae deletion strains, locus YOR136W, strain idh2, active compounds read low 0.853 | S. cerevisiae deletion strains, locus YOR144C, strain elg1, active compounds read low 0.898 | S. cerevisiae deletion strains, locus YOR184W, strain ser1, active compounds read low 0.458 | S. cerevisiae deletion strains, locus YOR265W, strain rbl2, active compounds read low 0.912 | S. cerevisiae deletion strains, locus YOR290C, strain snf2, active compounds read low 0.761 | S. cerevisiae deletion strains, locus YOR316C, strain cot1, active compounds read low 0.85 | S. cerevisiae deletion strains, locus YPL051W, strain arl3, active compounds read low 0.83 | S. cerevisiae deletion strains, locus YPL055C, strain LGE1, active compounds read low 0.53 | S. cerevisiae deletion strains, locus YPL078C, strain atp4, active compounds read low 0.791 | S. cerevisiae deletion strains, locus YPL106C, strain sse1, active compounds read low 0.837 | S. cerevisiae deletion strains, locus YPL240C, strain hsp82, active compounds read low 0.892 | S. cerevisiae deletion strains, locus YPL241C, strain CIN2, active compounds read low 0.893 | S. cerevisiae deletion strains, locus YPR119W, strain clb2, active compounds read low 0.917 | S. cerevisiae deletion strains, locus YPR163C, strain tif3, active compounds read low 0.657 | S. cerevisiae deletion strains, locus YPR167C, strain met16, active compounds read low 0.85 | S. cerevisiae deletion strains, strain wtn01, active compounds read low 0.731 | S. cerevisiae strains, strain wild type, active compounds read low 0.785
inactive: S. cerevisiae deletion strains, locus YKL068W, active compounds read low 0.944 | S. cerevisiae deletion strains, locus YKR026C, strain gcn3, active compounds read low 0.969 | S. cerevisiae deletion strains, locus YKR091W, strain srl3, active compounds read low 0.968 | S. cerevisiae deletion strains, locus YLL041C, strain sdh2, active compounds read low 0.973 | S. cerevisiae deletion strains, locus YLR102C, strain apc9, active compounds read low 0.951 | S. cerevisiae deletion strains, locus YLR370C, strain arc18, active compounds read low 0.959 | S. cerevisiae deletion strains, locus YLR371W, strain rom2, active compounds read low 0.925 | S. cerevisiae deletion strains, locus YLR384C, strain iki3, active compounds read low 1.02 | S. cerevisiae deletion strains, locus YML016C, strain PPZ1, active compounds read low 0.977 | S. cerevisiae deletion strains, locus YML124C, strain tub3, active compounds read low 0.934 | S. cerevisiae deletion strains, locus YMR125W, strain sto1, active compounds read low 0.938 | S. cerevisiae deletion strains, locus YMR129W, active compounds read low 0.961 | S. cerevisiae deletion strains, locus YMR231W, strain pep5, active compounds read low 0.963 | S. cerevisiae deletion strains, locus YNL183C, strain NPR1, active compounds read low 0.838 | S. cerevisiae deletion strains, locus YNL209W, strain ssb2, active compounds read low 0.934 | S. cerevisiae deletion strains, locus YNL248C, strain rpa49, active compounds read low 0.915 | S. cerevisiae deletion strains, locus YNL322C, strain KRE1 (second series), active compounds read low 0.907 | S. cerevisiae deletion strains, locus YNR049C, strain mso1, active compounds read low 0.984 | S. cerevisiae deletion strains, locus YOL012C, strain htz1 1.54 | S. cerevisiae deletion strains, locus YOR001W, strain rrp6, active compounds read low 0.893 | S. cerevisiae deletion strains, locus YOR061W, strain CKA2, active compounds read low 0.965 | S. cerevisiae deletion strains, locus YOR069W, strain VPS5, active compounds read low 0.968 | S. cerevisiae deletion strains, locus YOR080W, strain dia2, active compounds read low 0.98 | S. cerevisiae deletion strains, locus YOR231W, strain MKK1, active compounds read low 0.883 | S. cerevisiae deletion strains, locus YOR270C, strain vph1, active compounds read low 1.01 | S. cerevisiae deletion strains, locus YPL256C, strain CLN2, active compounds read low 0.878 | S. cerevisiae deletion strains, locus YPR141C, strain kar3, active compounds read low 0.967

Source: PubChem BioAssay AID1159580 (chemical genetic matrix, 2015)
